# Screens (PubChem BioAssay)
# ERK EGF block = blocks ERK signaling stimulated by EGF | HEK293-V1b, EGF-stimulated phospho-ERK AlphaScreen | Potency, µM (doses to about 11.5 µM), for the others: at the highest dose activity change, negative = inhibition, actives largely listed as inhibitors | hit rate 0.41% among 130,000 | AID 1454;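 also: potency is read from the fitted curve at half-maximal effect; plate controls were stimulated vehicle wells for no effect and unstimulated vehicle basal for full effect; nearly all actives have a fitted effect of over 55% in size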
#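 V1b-HEK293, 1% FBS o/n; cpd 30 min 37C; EGF 25 nM final, 5 min; lyse 10 min; AlphaScreen beads 5 h RT. Normalized DMSO basal vs EGF max; Hill AC50.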
# pERK EGF inh = reduces EGF-stimulated ERK phosphorylation in HEK293 cells; shares compounds with ERK EGF block; HEK293 EGF-stimulated ERK phosphorylation, AlphaScreen; Potency, µM (highest dose often 57.5 µM), inactives show at the highest dose activity change, negative = inhibition, actives largely listed as inhibitors; hit rate 60% among 60; AID 1725
# cRaf kinase inh = ERK pathway inhibitors follow-up: human c-Raf kinase inhibition; shares compounds with ERK EGF block; c-Raf kinase inhibition, homogeneous biochemical assay; activity change, negative = inhibition, % at 76.9 µM; 70 tested, under 10 active; AID 1728
# Target sequence (P04049 whole entry, looked up): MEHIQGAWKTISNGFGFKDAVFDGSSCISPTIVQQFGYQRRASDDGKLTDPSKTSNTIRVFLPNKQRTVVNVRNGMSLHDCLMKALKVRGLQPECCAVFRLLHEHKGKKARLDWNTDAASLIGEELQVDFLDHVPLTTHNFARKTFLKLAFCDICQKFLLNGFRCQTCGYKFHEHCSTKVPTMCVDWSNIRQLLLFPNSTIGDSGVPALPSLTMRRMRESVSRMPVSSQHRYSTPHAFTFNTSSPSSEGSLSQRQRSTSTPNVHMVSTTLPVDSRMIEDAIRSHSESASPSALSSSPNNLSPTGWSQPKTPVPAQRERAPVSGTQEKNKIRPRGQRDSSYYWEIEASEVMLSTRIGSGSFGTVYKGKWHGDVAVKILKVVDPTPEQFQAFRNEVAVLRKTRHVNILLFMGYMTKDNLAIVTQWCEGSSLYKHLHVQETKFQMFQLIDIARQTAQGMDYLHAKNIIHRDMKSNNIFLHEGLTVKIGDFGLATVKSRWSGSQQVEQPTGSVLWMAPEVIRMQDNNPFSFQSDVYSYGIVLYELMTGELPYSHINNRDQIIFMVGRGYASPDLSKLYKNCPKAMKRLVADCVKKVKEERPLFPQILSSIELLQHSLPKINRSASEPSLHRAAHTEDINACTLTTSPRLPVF
# MEK1 kinase inh = blocks human MEK1 kinase activity in ERK pathway follow-up; shares compounds with ERK EGF block; homogeneous MEK kinase activity assay, ERK pathway; Potency, µM (highest dose often 76.9 µM), without a hit: at the top dose activity change, negative = inhibition, hits mostly inhibitors; 70 tested, under 10 active; AID 1732
# * hit, by the source's call; ? = inconclusive; . = no result shown; [ ] = another dose, or the depositor's remark. Many of the other results were omitted from the sample, so hits are more common in it than they were. Calls follow the shape of the dose curve; as a rule, active = well fitted curve in the direction sought with a large enough effect; inconclusive = small, poorly fitted or top-dose-only effect, or another doubt; inactive = no such curve, though single readings can be large; an effect the other way counts as inactive or inconclusive.
SMILES,ERK EGF block,others
COc1cc2ncnc(NCCCN3CCOCC3)c2cc1OC,14%[57.5 µM],
C=CCOC(=O)C1=C(C)Nc2[nH]c(=O)[nH]c(=O)c2C1c1ccccc1 (stereo not given),4%,
Cc1ccc(-c2csc(=Nc3cccnc3)n2CCCN2CCCC2=O)cc1C,-5%,
COC(=O)c1sccc1NC(=O)Nc1cccc(C(C)=O)c1,2%,
O=c1cc(-c2ccccc2F)oc2ccccc12,12%,
CC(=O)Nc1cccc(-c2csc(NCc3ccccc3)n2)c1,-10%,
COC(=O)[C@H]1O[C@@H](c2cc(OC)c(C)c(OC)c2O)[C@H](C)[C@@H](O)[C@H]1C,-12%,
Cc1ccc(N/C(N)=N/c2nc(C)cc(C)n2)cc1,3%,
CS(=O)(=O)Nc1cccc(-c2ccc3ncnc(Nc4ccc(F)cc4)c3c2)c1,1.1µM*,pERK EGF inh=1.4µM*;cRaf kinase inh=-36;MEK1 kinase inh=18%
O=C1c2ccc(O)c(O)c2C(=O)c2c(O)ccc(O)c21,7.9µM*,pERK EGF inh=10µM*;cRaf kinase inh=?;MEK1 kinase inh=?
O=C(O)c1ccc(N/N=C/c2ccc3c(c2)OCO3)cc1,3%,
O=C(c1ccncc1)N1CCC2(CC1)CN(c1ccc(-c3ccccc3)cc1)C2,4%,
COc1ccc(N=C/C=C2\C=C(c3ccccc3)OC(C)(C)O2)cc1,2%,
NC(=O)CC(NC(=O)c1ccc(Br)cc1)c1ccc(N2CCC(Br)CC2)c([N+](=O)[O-])c1 (stereo not given),-6%[57.5 µM],
COc1ccccc1CNc1ncncc1-c1ccc(N(C)C)cc1,20µM*,
COc1ccc(-c2nn(-c3ccccc3)cc2/C=N/Nc2ccc3ccccc3n2)cc1OC,4%,
O=C(Nc1ccc(N2CCOCC2)nc1)c1cccs1,6%,
C[C@H]1[C@H](C)CC[C@]2(C(=O)O)CC[C@]3(C)C(=CCC4[C@@]5(C)C[C@@H](O)[C@H](O)[C@@](C)(CO)[C@@H]5CC[C@]43C)[C@H]12 (stereo not given in full),4%,
CN(C)c1ccc(/C=C/C#N)cc1,9%[57.5 µM],
O=C(O)c1cccc(NC2=C(N3CCOCC3)C(=O)c3ccccc3C2=O)c1,6%[57.5 µM],
COc1ccccc1NS(=O)(=O)c1cc(NC(C)=O)ccc1N1CCCCC1,2%,
O=C(Nc1cccc(F)c1)N1CCCC2(CCN(C(=O)c3cnccn3)CC2)C1,-12%,
Cc1ccc(C(O)C2=CCCC2=O)cc1 (stereo not given),1%,
Cc1ccc(Nc2ncnc3sc(C)c(C)c23)cc1,8.9µM*,pERK EGF inh=11µM*;cRaf kinase inh=?;MEK1 kinase inh=-18%
CCCn1c(C)cc(C(=O)CSc2nc3ccccc3c(=O)n2Cc2ccco2)c1C,10%,
SMILES,ERK EGF block,others
COC(=O)C1(C(=O)OC)C[C@@H]2CON=C2[C@H]1c1ccccc1,-6%,
NCCC[C@@H](CC(=O)N[C@@H]1CCCC[C@H]1C(=O)N[C@H](CC(=O)N[C@@H](CCC(=O)O)CC(=O)O)Cc1c[nH]c2ccccc12)NC(=O)C[C@H](Cc1c[nH]c2ccccc12)NC(=O)[C@@H]1CCCC[C@H]1N,-9%,
CCc1ccc(-n2cccc2/C=C2/C(=N)N3C(=NC2=O)SN=C3S(C)(=O)=O)cc1,6%,
COc1cccc([C@@H]2Oc3ccc(OC)cc3C[C@H]2OC(=O)N[C@H](C)C2CCCCC2)c1,-14%,
COc1cc2ncnc(NCc3ccccc3Cl)c2cc1OC,1.3µM*,
COc1ccc(S(=O)(=O)N2c3ccc(Cl)cc3[C@](O)(c3ccccc3Cl)[C@@H]2C(=O)N2CCC[C@H]2C(N)=O)cc1OC,3%,
CC(C)[C@@H](CC(=O)N[C@@H]1CCNC[C@H]1C(=O)N[C@H](CC(=O)N[C@@H](CCC(=O)O)CC(=O)O)Cc1ccccc1)NC(=O)C[C@H](Cc1c[nH]c2ccccc12)NC(=O)[C@@H]1CCCC[C@H]1N,2%,
Cc1nc2ccccc2nc(=O)c1NNc1ccccc1,.,pERK EGF inh=14µM*;cRaf kinase inh=-6;MEK1 kinase inh=-2%
COc1cccc([C@@H]2Oc3ccc(Br)cc3C(=O)[C@H]2OC(=O)NS(=O)(=O)c2ccc(C)cc2)c1,-3%,
COc1ccc(C(=O)Nc2cc(=O)[nH]c3ncnn23)cc1,8%[57.5 µM],
CON(C)S(=O)(=O)c1ccc2c(c1)N(Cc1ccc(C)cc1)C(=O)C1CCCN21 (stereo not given),1%,
C=CCC(C)(O)c1cccc(Br)c1 (stereo not given),-10%,
COc1ccc(-c2csc(NC(=O)c3ccc(S(C)(=O)=O)cc3)n2)cc1,-10%,
CCOC(=O)c1cc2c(nc1N)CCCC2,-5%[57.5 µM],
O=c1[nH]cnc2c1ncn2C1CC(O)C(CO)O1 (stereo not given),12%,
CN1C=CC=C/C1=C1/SC(=S)N(Cc2ccccc2)C1=O,23%,
O=C(Cc1nc2ccccc2[nH]1)c1cccc([N+](=O)[O-])c1,5%[57.5 µM],
CNc1ncnc2c1ncn2[C@H]1C[C@H](OP(=O)(O)O)[C@H](COP(=O)(O)O)O1,-10%,
O=C1c2ccccc2C(=O)c2c1cccc2N1CCCC1,10µM*,pERK EGF inh=16µM*;cRaf kinase inh=?;MEK1 kinase inh=?
COc1ccc(-c2nc3cnc(N(C)C)nc3n(CCc3ccccc3)c2=O)cc1,?,pERK EGF inh=?;cRaf kinase inh=1;MEK1 kinase inh=-4%
Cc1[nH]n(-c2ccc([N+](=O)[O-])cc2)c(=O)c1/C=N/N1CCOCC1,8%,
CCCCCCC[N+](CC)(CC)CCCCc1ccc(Cl)cc1,-9%[25.7 µM],
CC(C(=O)NC(C)(C)C)N(Cc1cccs1)C(=O)CCN1CCc2ccccc21 (stereo not given),6%,
Cc1ccc(F)cc1NC(=O)c1cnccn1,-1%,
COC(=O)c1ccc(C(NC(=O)OCc2ccccc2)/C(I)=C/[C@@H](C)C(=O)NCc2ccncc2)cc1 (stereo not given in full),2%,
SMILES,ERK EGF block,others
CC1CC1C(=O)OCC(=O)Nc1ccccc1Oc1ccccc1 (stereo not given),12%,
CN=c1scc(-c2ccco2)n1/N=C/c1ccc(O)c(O)c1,-5%,
CC1(C)OC(c2ccccc2)=C/C(=C/C=C2C(=O)c3ccccc3C2=O)O1,?,pERK EGF inh=?;cRaf kinase inh=-12;MEK1 kinase inh=-7%
NCCC[C@@H](CC(=O)N[C@@H]1CCNC[C@H]1C(=O)N[C@H](CC(=O)N[C@@H](CCC(=O)O)CC(=O)O)Cc1c[nH]c2ccccc12)NC(=O)C[C@H](Cc1ccccc1)NC(=O)[C@@H]1CCCC[C@H]1N,3%,
CC(=O)N1CCc2cc(Br)cc(S(=O)(=O)N3CCc4ccccc43)c21,-2%[57.5 µM],
Cc1ccc(Nc2ncnc3sc(C)c(C)c23)cc1C,.,pERK EGF inh=11µM*;cRaf kinase inh=?;MEK1 kinase inh=-1%
COc1cc2ncnc(NCc3cccc(Cl)c3)c2cc1OC,0.45µM*,pERK EGF inh=1.8µM*;cRaf kinase inh=?;MEK1 kinase inh=1%
COc1cc2ncnc(Nc3ccc(F)c(Cl)c3)c2cc1OCCCN1CCOCC1,.,cRaf kinase inh=-23;MEK1 kinase inh=4%
COc1cc(/C=N/NC(=O)c2cccnc2)ccc1OC(=O)c1ccc([N+](=O)[O-])cc1,-2%,
COc1ccc(N=C2C(=Nc3ccc(OC)cc3)N(c3ccc(OC)cc3)C(=S)N2C)cc1,.,pERK EGF inh=7.9µM*;cRaf kinase inh=6;MEK1 kinase inh=-13%
COc1ccc([N+](=O)[O-])cc1Nc1ncnc2ccccc12,-3%,
COc1c2ccoc2nc2c(OC)c(O[C@@H]3O[C@H](C)[C@@H](O)[C@@H](O)[C@H]3O)ccc12,-8%,
C=CC[n+]1ccc2ccccc2c1C,5%,
N#C/C(=C(/N)Sc1ccc(N)cc1)c1ccccc1C(F)(F)F,0.89µM*,cRaf kinase inh=12;MEK1 kinase inh=-16%
O=C(Nc1ccc(-c2cn3ccccc3n2)cc1)c1cccs1,-5%,
C=C[C@@]1(C)CC(=O)[C@@]2(O)[C@@]3(C)[C@@H](O)CCC(C)(C)[C@@H]3[C@H](O)[C@H](OC(C)=O)[C@@]2(C)O1,-5%,pERK EGF inh=-9%;cRaf kinase inh=-3;MEK1 kinase inh=-7%
O/N=C/c1cccnc1Sc1ccccc1,-5%,
O=[N+]([O-])c1ccccc1N/N=C/c1ccc2c(c1)OCO2,?,pERK EGF inh=?;cRaf kinase inh=-10;MEK1 kinase inh=-1%
CC(C)C[C@@H](CC(=O)N[C@@H](CCC(=O)O)CC(=O)O)NC(=O)[C@@H]1CCCC[C@H]1NC(=O)C[C@@H](NC(=O)C[C@H](Cc1ccccc1)NC(=O)[C@@H]1CCCC[C@H]1N)C(C)C,-11%,
CNC(=S)NNC(=O)c1sc(-c2cc(C)on2)nc1C,4%[57.5 µM],
N#Cc1c(N2CCOCC2)nsc1-c1ccc(C(F)(F)F)cc1,6%[57.5 µM],
